PubChem BioAssay AID372 (MTDP, 2006)
About 770 (0.77%) of roughly 100,000 compounds were called active. The entries come from a sample that favours actives as a whole. Unmarked numbers belong to inactive results. Rule as the data show it: active = inhibition above about 50%; inactive = the rest.

Target: Gag-Pol polyprotein (Human immunodeficiency virus type 1 group M subtype B (isolate HXB2)) (UniProt P04585)
Experiment: RNase H inhibition, HIV 1 Gag Pol polyprotein, FRET biochemical assay, screening (AID 372)
Conditions: HIV-1 RT RNase H, FRET RNA/DNA substrate fluorescence; at 10 µM; hits give high values

| SMILES | inhibition |
| --- | --- |
| O=C(CSc1n[nH]c(-c2ccncc2)n1)c1ccc(O)cc1O | 15% |
| Cc1ccc(-n2c(/C=C3/C(=O)N(C)c4ccc(Br)cc43)nc3ccccc3c2=O)cc1 | 2% |
| O=C(Nc1ccc(-c2cc3ccccc3oc2=O)cc1)c1ccc(Cl)c(Cl)c1 | 0% |
| CCOC(=O)C1=C(C)N=c2s/c(=C\c3ccc(-c4ccc(Cl)cc4)o3)c(=O)n2C1c1ccc(OC)cc1OC (stereo unspecified) | 51% (active) |
| Cc1c(NC(=O)COc2ccc(Cl)cc2Cl)cccc1-c1nc2cc(Cl)ccc2o1 | 54% (active) |
| Cc1cc(C)cc(OCCOc2cccc(/C=C3\SC(=S)NC3=O)c2)c1 | 45% |
| CCOc1ccc(/C=N/NC(=O)c2cc(-c3ccc4ccccc4c3)n[nH]2)cc1 | 14% |
| Cc1cc(C)c2oc(-c3ccc(C)c(NC(=O)c4cccs4)c3)nc2c1 | 15% |
| C=CCOc1cccc(/C=N/NC(=O)C(=O)Nc2ccc(C)c(C)c2)c1 | 1% |
| Cc1ccc(N=C(NO)C(=Nc2ccc(C)c(C)c2)NO)cc1C | 23% |
| COc1ccc(CC(=O)Nc2ccc(Cl)cc2C)cc1OC | 0% |
| CC1=NN(c2nc(-c3ccc(F)cc3)cs2)C(=O)/C1=C\c1ccc2c(c1)OCO2 | 58% (active) |
| Cc1ccccc1/C=N/NC(=O)Nc1ccccc1 | 16% |
| CC(=O)NC(c1ccccc1)C1C(=O)N(c2ccccc2)N=C1C (stereo unspecified) | 4% |
| Brc1ccc(Nc2nc3ccccc3nc2Nc2ccc(Br)cc2)cc1 | 55% (active) |
| COc1ccc(C(=O)CSc2nc3c(c(-c4ccc(C)o4)c2C#N)CCCC3)cc1 | 15% |
| Cc1cc(/C=C2/SC(=S)NC2=O)c(C)n1-c1ccccc1 | 19% |
| CCN(CC)S(=O)(=O)c1ccc(-c2ccc(S(=O)(=O)N(CC)CC)cc2)cc1 | 11% |
| CC(=O)Nc1ccc(N=Cc2cccc(C)c2)cc1 | 4% |
| Cc1cc(C)cc(OC(=O)Cn2c(=O)sc3cccc(Cl)c32)c1 | 11% |
| COc1ccccc1CNc1cccc(F)c1 | 0% |
| Cc1cccc(C=Nn2c(-c3ccccc3)n[nH]c2=S)c1 | 22% |
| CCCc1sc(NC(=O)c2ccc(OC)cc2)nc1-c1ccc(Br)cc1 | 42% |
| CCCCNCCCCOc1ccccc1C(C)(C)C | 8% |

| SMILES | inhibition |
| --- | --- |
| O=C(c1cccc(Br)c1)N1N=C(c2ccccc2)CC1(O)C(F)(F)F (stereo unspecified) | 50% (active) |
| CCc1ccc(/C=C2/SC(=S)N(CCC(=O)O)C2=O)cc1 | 8% |
| C=C(C)c1cccc(C(C)(C)NC(=O)NCc2ccco2)c1 | 9% |
| Cc1cc(OCC(=O)Nc2ccccn2)cc(C)c1Cl | 2% |
| CCOc1ccc(C2=CC(=O)C(c3ccccc3)CC2)cc1 (stereo unspecified) | 22% |
| COc1ccc(/C=N/N(C)c2cc(C)nc(-c3ccccc3O)n2)cc1OC | 18% |
| CCOC(=O)c1c2c(n(-c3ccccc3)c1C)C=C(Br)C(=O)C2=O | 58% (active) |
| CC(=O)c1ccc(NC(=O)c2ccccc2Cl)cc1 | 2% |
| O=C(/C=C/c1ccccc1)Nc1ccc(-c2nc3cc(NC(=O)/C=C/c4ccccc4)ccc3[nH]2)cc1 | 72% (active) |
| N#C/C(=C/c1ccc(OCc2ccc(C(=O)O)cc2)cc1)C(=O)Nc1ccccc1 | 0% |
| O=C(Nc1cccc2ccccc12)c1ccccc1[N+](=O)[O-] | 5% |
| COc1cccc(N2C(=O)/C(=C/c3ccc(O)c(OC)c3)SC2=S)c1 | 22% |
| O=[N+]([O-])c1ccc(/C=C/C=N/Nc2nc(N3CCOCC3)nc(N3CCOCC3)n2)cc1 | 2% |
| COC(=O)C1=C(C)N(Cc2ccccc2)C(=O)/C1=C\c1cccs1 | 4% |
| O=C(NC(=S)Nc1cc([N+](=O)[O-])ccc1Cl)c1cccc2ccccc12 | 51% (active) |
| O=C(Cn1c(NCCCO)nc2ccccc21)c1ccc(Br)s1 | 11% |
| COC(=O)c1cccc(NC(=O)CC(=O)c2ccccc2)c1 | 0% |
| Cc1cc(/C=N/NC(N)=S)c(C)n1-c1cccc(Cl)c1 | 54% (active) |
| Nc1nnc(SCC(=O)Nc2ccccc2Oc2ccccc2)s1 | 4% |
| CCOc1cc(/C=C2\SC(=S)NC2=O)ccc1OCCOc1ccccc1Cl | 43% |
| Cc1ccc(C(=O)NC(=S)Nc2c(C)cccc2C)cc1 | 53% (active) |
| COc1cccc(C(=O)N2c3ccc(C)cc3-c3c(ssc3=S)C2(C)C)c1 | 13% |
| O=C1C2C3C=CC(CC3)C2C(=O)N1/N=C/c1cccs1 (stereo unspecified) | 56% (active) |
| CCCC1CCc2c(sc(N)c2C#N)C1 (stereo unspecified) | 39% |

| SMILES | inhibition |
| --- | --- |
| O=C(Nc1cc(C(=O)Nc2ccccc2-c2ccccc2)cc(C(=O)Nc2ccccc2-c2ccccc2)c1)c1ccc([N+](=O)[O-])cc1 | 19% |
| COc1ccccc1N1CCN(C(=O)c2ccc(CN(c3cc(Cl)ccc3C)S(=O)(=O)c3ccccc3)cc2)CC1 | 1% |
| CSc1nc(SC)c2c3c(sc2n1)CN(C)CC3 | 0% |
| O=c1c(-c2ccccc2Cl)c(C(F)(F)F)oc2c(O)c(O)ccc12 | 41% |
| COC(=O)c1cc(NC(=S)NC(=O)c2ccccc2)cc(C(=O)OC)c1 | 21% |
| CCCC(=O)N(c1ccc(N(C(=O)CCC)S(=O)(=O)c2ccccc2)cc1)S(=O)(=O)c1ccccc1 | 1% |
| CCOc1ccc(C(=O)Nc2cccc(NC(=O)c3ccccc3)c2)cc1[N+](=O)[O-] | 0% |
| Cc1ccc(N2C(=O)/C(=C/c3ccc(Cl)cc3)SC2=S)cc1C | 5% |
| Cc1cccc(NC(=O)c2cc(I)ccc2Cl)n1 | 0% |
| CCC(=O)c1cc(Cl)ccc1NC(=O)c1ccc(Br)cc1 | 10% |
| CCc1ccc(NC(=O)C(=O)NCCc2ccc(F)cc2)cc1 | 12% |
| O=C(O)c1cc(Br)ccc1N=Cc1ccc2c(c1)OCO2 | 8% |
| O=C(Nc1ccc2nn(-c3ccccc3)nc2c1)c1ccc([N+](=O)[O-])cc1 | 12% |
| Cc1ccc(NC(=S)NC(=O)/C=C/c2ccccc2)cc1Cl | 51% (active) |
| COc1cc(/C=C2\SC(=S)NC2=O)cc(Cl)c1OCCOc1ccccc1Cl | 26% |
| Cc1cc(OCC(N)=O)ccc1Cl | 0% |
| CCOC(=O)c1sc(NC(=O)c2ccc(Br)o2)c(C(N)=O)c1C | 0% |
| O=C1C2C3C=CC(C3)C2C(=O)N1/N=C/c1ccccc1I (stereo unspecified) | 0% |
| O=C(Nc1cccc(-c2nc3cc(Cl)ccc3o2)c1)c1cccc(F)c1 | 21% |
| Cc1ccc(/C=C2\SC(=S)N(CCC(=O)Nc3ccc(Cl)cc3)C2=O)cc1 | 18% |
| CC1=NN(c2ccc(S(N)(=O)=O)cc2)C(=O)/C1=C\c1ccc(-c2ccc([N+](=O)[O-])cc2)o1 | 63% (active) |
| Cc1ccc(C(=O)NCc2ccco2)cc1 | 0% |
| O=C1N=c2ccc(Br)cc2=C1c1sc(=O)n(-c2cccc(Cl)c2)c1S | 50% (active) |
| O=C(NN1C(=O)/C(=C/c2ccc(Br)cc2)SC1=S)c1ccncc1 | 5% |

| SMILES | inhibition |
| --- | --- |
| CC(C)(C)c1cc(C(=O)N/N=C\c2ccncc2)n[nH]1 | 3% |
| O=C1NC(=Nc2ccc(O)cc2)S/C1=C/C(Cl)=C/c1ccc([N+](=O)[O-])cc1 | 0% |
| COc1cc(/C=c2/sc3nc4c(C)c(C)ccc4n3c2=O)cc(OC)c1OC(C)=O | 8% |
| Cc1ccc(-c2n[nH]c(=S)n2N=Cc2ccccc2OCC(=O)O)cc1 | 12% |
| Cc1oc2c(C)c(O)ccc2c(=O)c1-c1ccccc1Cl | 12% |
| Cc1cc(OC(C)C)c2c(-c3ccccc3)cc(=O)oc2c1 | 50% (active) |
| Cc1ccc(NC(=O)/C=C/c2ccc3c(c2)OCO3)c(C)c1 | 10% |
| Cc1ccc(C)c(OCCOc2c(Cl)cc(Cl)cc2/C=C2\SC(=S)NC2=O)c1 | 33% |
| COc1cc(Cc2ccc(N/C=C/C(=O)c3ccc(Br)cc3)c(OC)c2)ccc1N/C=C/C(=O)c1ccc(Br)cc1 | 25% |
| COc1ccc(C(=O)N/C(=C\c2cc(OC)c(OC)cc2[N+](=O)[O-])C(=O)Nc2ccc(C)cc2C)cc1 | 18% |
| COc1cc(C2C(C(=O)Nc3cccc(C)n3)=C(C)NC3=C2C(=O)CC(C)(C)C3)cc(OC)c1OC (stereo unspecified) | 7% |
| Cc1ccc(-c2nc3ccccc3o2)cc1NC(=O)COc1ccc(Cl)cc1 | 9% |
| O=C1c2ccc3c4c(ccc(c24)C(=O)N1/N=C/c1ccco1)CC3 | 3% |
| O=C(c1cccc(Br)c1)N1N=C(c2ccc(F)cc2)CC1(O)C(F)(F)F (stereo unspecified) | 22% |
| Cc1oc(C(=O)O)cc1CSc1nc2ccccc2[nH]1 | 5% |
| COc1ccc(-c2nc3cc(NC(=O)c4ccc(C)c([N+](=O)[O-])c4)ccc3o2)cc1OC | 3% |
| COc1ccc(C(=O)Nc2ccc3oc(-c4ccc(OC)c(Cl)c4)nc3c2)cc1Cl | 30% |
| O=C(/C=C/c1ccco1)Nc1ccc(-c2nc3cc(Cl)ccc3o2)cc1 | 51% (active) |
| O=C1c2ccc(Oc3ccc([N+](=O)[O-])cc3)cc2C(=O)N1c1nc2ccccc2s1 | 11% |
| O=C(CSc1nc(O)cc(=O)[nH]1)C1CC1 | 11% |
| C(=NN1CCN(c2ccccn2)CC1)c1cccc(OCc2ccccc2)c1 | 0% |
| Cc1ccc(N2C(=O)NC(=O)/C(=C/c3ccc(-c4ccc(Cl)cc4Cl)o3)C2=O)cc1 | 36% |
| Cc1ccc2c(c1)c(N=NC(=O)COc1ccccc1C)c(O)n2C | 20% |
| N#C/C(=C/c1ccc(Cl)cc1)C(=O)Nc1cccc(Br)c1 | 15% |
